These results are taken from PubChem BioAssay (EPA / NIEHS).

Structures are written as SMILES. The source made the active and inactive calls. How the source made its calls: active means hit-call score of the fitted dose curve at least 0.9, where 1 is the maximum; inactive means score below 0.9.

Common to all, as to conditions: mRNA level, 48 h; actives raise or lower the signal
Read-out in test [1]: Fatty acid synthase (Homo sapiens) (UniProt P49327)
The experiment in a line: LTEA_HepaRG_FASN: Life Technologies and Expression Analysis (LTEA) Assay for Fatty Acid Synthase (FASN) using HepaRG (AID 2283448). In outline:
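FASN transcript measured by TaqMan qRT-PCR, normalised to three housekeeping genes, after 48 h chemical exposure of HepaRG cells. Eight-point half-log series from 100 uM in 0.5% DMSO, duplicates; gain or loss fitted against vehicle.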

Read-out in test [2]: Cyclin D2 (CCND2), CCND2 (gene 894)
The experiment in a line: LTEA_HepaRG_CCND2: Life Technologies and Expression Analysis (LTEA) Assay for Cyclin D2 (CCND2) using HepaRG (AID 2283449).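 Further: CCND2 transcript measured by TaqMan qRT-PCR and normalised to three housekeeping genes.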 In outline:
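In this HepaRG study, an eight-point concentration series (max 100 uM, 0.5% DMSO) is applied for 48 h. CCND2 mRNA change is derived by qRT-PCR normalised to ACTB, GAPDH and POLR2A.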

Read-out in test [3]: Cyclin Dependent Kinase Inhibitor 1A (CDKN1A), CDKN1A (gene 1026)
Put plainly: LTEA_HepaRG_CDKN1A: Life Technologies and Expression Analysis (LTEA) Assay for Cyclin Dependent Kinase Inhibitor 1A (CDKN1A) using HepaRG (AID 2283450). A digest of the protocol: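 Read-out is CDKN1A mRNA by TaqMan qRT-PCR, normalized to three housekeeping genes and fitted in both directions against the DMSO baseline. Human HepaRG cells were treated 48 h with test chemicals up to 100 uM in half-log steps, 0.5% DMSO.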

Read-out in test [4]: Cyclin D1 (CCND1), CCND1 (gene 595)
The experiment in a line: LTEA_HepaRG_CCND1: Life Technologies and Expression Analysis (LTEA) Assay for Cyclin D1 (CCND1) using HepaRG (AID 2283451).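 On AC50: TaqMan qRT-PCR transcript level normalised to ACTB GAPDH and POLR2A housekeeping genes.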 In outline:
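HepaRG plated 48 h, medium switched to serum-free induction medium, chemicals added in duplicate (top 100 uM, half-log steps, 0.5% DMSO) for 48 h, cells lysed, RNA measured by TaqMan qRT-PCR.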

Read-out in test [5]: catalase (CAT), CAT (gene 847)
Put plainly: LTEA_HepaRG_CAT: Life Technologies and Expression Analysis (LTEA) Assay for catalase (CAT) using HepaRG (AID 2283452). A digest of the protocol: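 Differentiated HepaRG cells in serum-free induction medium were dosed 48 h in duplicate, eight half-log concentrations from 100 uM in 0.5% DMSO. Transcript measured by TaqMan qRT-PCR, normalised to ACTB/GAPDH/POLR2A, fitted bidirectionally against DMSO.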

Read-out in test [6]: flavin-containing dimethylaniline monooxygenases 3 (FMO3), FMO3 (gene 2328)
The experiment in a line: LTEA_HepaRG_FMO3: Life Technologies and Expression Analysis (LTEA) Assay for flavin-containing dimethylaniline monooxygenases 3 (FMO3) using HepaRG (AID 2283453).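 On AC50: FMO3 transcript by TaqMan qRT-PCR normalized to ACTB GAPDH and POLR2A.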 In outline:
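FMO3 transcript quantified by TaqMan qRT-PCR against three housekeeping genes after 48 h chemical exposure of HepaRG cells. Eight-point half-log series, top 100 uM, 0.5% DMSO vehicle; phenobarbital 1mM induction control; up- or down-regulation fitted.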

Read-out in test [7]: Cytochrome P450 (CYP1A1), CYP1A1 (gene 1543)
Put plainly: LTEA_HepaRG_CYP1A1: Life Technologies and Expression Analysis (LTEA) Assay for Cytochrome P450 (CYP1A1) using HepaRG (AID 2283454). In outline: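 HepaRG, 48 h post-plating switched to serum-free induction medium; 8-pt conc-response (top 100 uM, half-log, 0.5% DMSO), duplicates, 48 h. Lysis in RLT, TaqMan qRT-PCR for CYP1A1; gain or loss vs DMSO.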

Read-out in test [8]: Forkhead box O1 (FOXO1), FOXO1 (gene 2308)
Put plainly: LTEA_HepaRG_FOXO1: Life Technologies and Expression Analysis (LTEA) Assay for Forkhead box O1 (FOXO1) using HepaRG (AID 2283456). A digest of the protocol: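 Using one lot of HepaRG hepatic cells kept in 0.5% DMSO, the team applied test chemicals in duplicate, half-log dilutions from 100 uM, for 48 h. Expression, normalised to ACTB/GAPDH/POLR2A, was compared with vehicle in either direction.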

Read-out in test [9]: Tumor necrosis factor receptor superfamily member 6 (Homo sapiens) (UniProt P25445)
Put plainly: LTEA_HepaRG_FAS: Life Technologies and Expression Analysis (LTEA) Assay for Fas cell surface death receptor (FAS) using HepaRG (AID 2283447). A digest of the protocol: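 Differentiated human HepaRG cells, pre-cultured 48 h, were exposed in duplicate for 48 h to 8-point half-log concentrations (top 100 uM, 0.5% DMSO) in serum-free induction medium; FAS mRNA measured by qRT-PCR, normalized to ACTB/GAPDH/POLR2A, bidirectional fit versus DMSO.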

Read-out in test [10]: CFLAR gene, CFLAR (gene 8837)
Put plainly: LTEA_HepaRG_CFLAR: Life Technologies and Expression Analysis (LTEA) Assay for CFLAR gene using HepaRG (AID 2283455). In outline:
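Gain- or loss-of-signal changes in CFLAR transcript were fitted bidirectionally relative to 0.5% DMSO. Cells (HepaRG, duplicate wells) were dosed for 48 h across eight half-log concentrations topping at 100 uM; quantitation by TaqMan qRT-PCR.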

Chain of Fatty acid synthase (Homo sapiens) (P49327 whole entry, looked up): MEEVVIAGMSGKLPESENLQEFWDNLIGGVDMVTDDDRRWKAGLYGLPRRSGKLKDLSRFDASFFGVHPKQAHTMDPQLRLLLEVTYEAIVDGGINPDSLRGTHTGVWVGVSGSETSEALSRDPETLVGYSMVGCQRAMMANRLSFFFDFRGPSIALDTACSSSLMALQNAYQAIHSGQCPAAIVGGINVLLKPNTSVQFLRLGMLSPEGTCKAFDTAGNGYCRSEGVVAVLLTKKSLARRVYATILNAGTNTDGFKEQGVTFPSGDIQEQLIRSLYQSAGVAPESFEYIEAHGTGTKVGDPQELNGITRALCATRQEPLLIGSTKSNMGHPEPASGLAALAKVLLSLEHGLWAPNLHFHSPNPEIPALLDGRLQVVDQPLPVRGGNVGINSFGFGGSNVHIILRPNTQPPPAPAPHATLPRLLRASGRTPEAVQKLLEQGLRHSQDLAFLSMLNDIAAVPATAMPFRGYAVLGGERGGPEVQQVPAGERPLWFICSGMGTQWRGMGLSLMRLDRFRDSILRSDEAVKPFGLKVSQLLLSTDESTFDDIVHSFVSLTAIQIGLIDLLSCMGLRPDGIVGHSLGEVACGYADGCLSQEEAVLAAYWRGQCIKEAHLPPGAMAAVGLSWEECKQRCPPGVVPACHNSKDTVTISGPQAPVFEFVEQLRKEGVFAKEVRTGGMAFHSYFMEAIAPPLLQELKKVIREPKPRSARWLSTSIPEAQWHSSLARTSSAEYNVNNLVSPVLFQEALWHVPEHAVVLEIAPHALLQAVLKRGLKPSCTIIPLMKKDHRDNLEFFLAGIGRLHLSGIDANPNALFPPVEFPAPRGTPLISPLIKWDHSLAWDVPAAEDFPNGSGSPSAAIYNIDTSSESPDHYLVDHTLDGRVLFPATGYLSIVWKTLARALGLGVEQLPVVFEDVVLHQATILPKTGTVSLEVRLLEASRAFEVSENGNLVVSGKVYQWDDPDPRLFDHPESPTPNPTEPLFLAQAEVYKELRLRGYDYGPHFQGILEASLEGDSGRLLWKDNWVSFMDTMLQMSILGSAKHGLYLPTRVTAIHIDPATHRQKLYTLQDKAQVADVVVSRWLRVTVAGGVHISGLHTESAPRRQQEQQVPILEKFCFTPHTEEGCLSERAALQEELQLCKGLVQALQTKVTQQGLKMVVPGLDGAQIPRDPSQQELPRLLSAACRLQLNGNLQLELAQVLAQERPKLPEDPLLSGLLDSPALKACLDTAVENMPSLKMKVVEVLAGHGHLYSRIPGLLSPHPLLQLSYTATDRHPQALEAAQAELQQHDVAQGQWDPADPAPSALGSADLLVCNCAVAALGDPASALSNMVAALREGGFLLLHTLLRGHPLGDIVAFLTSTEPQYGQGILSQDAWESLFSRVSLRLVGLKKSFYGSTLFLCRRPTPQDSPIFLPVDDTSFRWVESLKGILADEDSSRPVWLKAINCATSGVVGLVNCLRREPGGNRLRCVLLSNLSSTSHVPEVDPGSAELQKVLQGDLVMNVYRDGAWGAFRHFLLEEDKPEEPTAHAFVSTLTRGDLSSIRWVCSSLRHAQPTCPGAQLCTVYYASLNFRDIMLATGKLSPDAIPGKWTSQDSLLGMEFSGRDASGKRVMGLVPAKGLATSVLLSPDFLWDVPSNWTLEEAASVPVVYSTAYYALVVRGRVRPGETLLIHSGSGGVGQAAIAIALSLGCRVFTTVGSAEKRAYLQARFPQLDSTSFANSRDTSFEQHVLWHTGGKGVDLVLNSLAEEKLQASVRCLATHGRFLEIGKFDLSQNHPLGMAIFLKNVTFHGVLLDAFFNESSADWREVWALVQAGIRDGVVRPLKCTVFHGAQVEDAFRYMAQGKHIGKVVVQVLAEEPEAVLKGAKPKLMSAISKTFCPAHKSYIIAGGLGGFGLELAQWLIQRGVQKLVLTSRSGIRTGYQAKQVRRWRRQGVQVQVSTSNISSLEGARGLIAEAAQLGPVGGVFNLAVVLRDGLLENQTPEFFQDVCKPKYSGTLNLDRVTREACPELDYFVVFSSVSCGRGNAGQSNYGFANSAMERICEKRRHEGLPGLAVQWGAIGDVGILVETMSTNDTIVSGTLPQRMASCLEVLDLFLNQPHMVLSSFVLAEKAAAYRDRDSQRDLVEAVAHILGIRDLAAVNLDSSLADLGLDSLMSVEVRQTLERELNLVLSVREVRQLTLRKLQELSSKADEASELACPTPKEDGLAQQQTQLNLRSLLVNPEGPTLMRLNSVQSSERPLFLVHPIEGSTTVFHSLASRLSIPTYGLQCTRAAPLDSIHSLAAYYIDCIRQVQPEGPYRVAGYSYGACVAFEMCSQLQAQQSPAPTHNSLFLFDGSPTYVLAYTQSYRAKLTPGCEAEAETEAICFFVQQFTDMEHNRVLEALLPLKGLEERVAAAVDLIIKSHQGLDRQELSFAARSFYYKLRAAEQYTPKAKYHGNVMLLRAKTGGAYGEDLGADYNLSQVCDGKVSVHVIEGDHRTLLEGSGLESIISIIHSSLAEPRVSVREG

In general, AC50 refers to the concentration giving half of the maximal activity seen. In the case of `C/C=C/C=C/C(=O)O`, the compound was called inactive in test [1], in test [2], in test [3], in test [4], in [5] and in test [6]. Besides, the compound was classed as inactive in [8]. Further, in test [7], the AC50 was 76.6 µM (active).

On to `CO[C@@H]1COCC[C@@H]1N[C@@H]1CC[C@@](C(=O)N2CCc3ncc(C(F)(F)F)cc3C2)(C(C)C)C1`, for which the outcome in test [9], in [1], in [2], in [3], in test [4] and in test [6] was inactive. Moreover, the outcome in [7] and in test [8] was inactive.

For the compound `CCc1nc(N)nc(N)c1-c1ccc(Cl)cc1`, the call in [9], in [1], in test [2], in test [4], in test [7] and in test [8] was inactive. Besides, the AC50 in test [3] is 70.2 µM (active); in test [6] it was 69.4 µM (active).

`CC(C)NCC(O)c1ccc(O)c(O)c1` (stereo unspecified): the outcome in test [9], in test [2] and in test [8] was inactive. The AC50 in test [1] was 0.219 µM (active); in [3], 0.148 µM (active); in test [4], 0.141 µM (active); in test [6] it was 0.451 µM (active); in test [7], 0.147 µM (active).

Consider `O=C(O)c1cccnc1`, for which the call in [9], in [1], in [3], in test [4], in [6] and in test [7] was inactive. In addition, the compound was classed as inactive in test [10] and in test [8].

On to `O=C1O[C@H]([C@H](O)CO)C(O)=C1O`, for which the call in [9], in test [1], in [2], in [3], in [4] and in test [6] was inactive. Further, the compound was classed as inactive in [10] and in test [8]. For the same compound, the AC50 in test [7] is 64.4 µM (active).

As for `CCCCC(CC)COP(=O)(OCC(CC)CCCC)OCC(CC)CCCC` (stereo unspecified), the result in test [9], in [1], in test [2], in test [3], in test [4] and in test [6] was inactive. For the same compound, the compound was classed as inactive in [8]. Further, the AC50 in test [7] was 25.6 µM (active).

Regarding `Cc1c(C)c2c(c(C)c1O)CCC(C)(COc1ccc(CC3SC(=O)NC3=O)cc1)O2` (stereo unspecified), the outcome in test [9], in test [1], in [3], in [4] and in [8] was inactive. In addition, the AC50 in test [6] is 93 µM (active); in [7], 27.5 µM (active).

On to `CC1(C)C(=O)NC(=O)N1CO`, for which the outcome in [9], in test [1], in test [2], in test [3], in test [4] and in [6] was inactive. Moreover, the compound was classed as inactive in [8]. For the same compound, the AC50 in test [7] is 50 µM (active).

Regarding `Cc1cc(Cc2ccc(N)c(C)c2)ccc1N`, the outcome in [9], in test [1], in [2], in test [3], in test [4] and in [6] was inactive. Further, the call in test [10] and in test [8] was inactive. For the same compound, the AC50 in test [7] is 50 µM (active).

With `COC(=O)CCC(=O)OC`, the result in [9], in test [1], in test [3], in test [4], in test [6] and in test [10] was inactive. Also, the outcome in test [8] was inactive. In test [7], the AC50 is 50 µM (active).

For `O=[Si]=O`, the compound was classed as inactive in test [1], in test [3], in test [4], in test [5], in test [6] and in [10]. Besides, the compound was classed as inactive in test [8]. Further, the AC50 in test [7] was 76.6 µM (active).

As to `CC(N)=O`, the compound was called inactive in test [9], in test [1], in test [3], in test [4], in test [6] and in test [7]. Besides, the compound was called inactive in test [8].

As to `O=C(O)CC(O)(CC(=O)O)C(=O)O`, the call in test [9], in test [1], in test [2], in [3], in [4] and in test [6] was inactive. The result in [8] was inactive. Further, the AC50 in test [7] was 50 µM (active).

Regarding `N[C@@H](Cc1c[nH]c2ccccc12)C(=O)O`, the outcome in [9], in test [1], in test [2], in test [3], in test [4] and in [6] was inactive. In addition, the call in test [8] was inactive. For the same compound, in [7], the half-maximal activity concentration (AC50) was 10.9 µM (active).

As for `COC(=O)[C@H]1[C@H]2C[C@@H]3c4[nH]c5cc(OC)ccc5c4CCN3C[C@H]2C[C@@H](OC(=O)c2cc(OC)c(OC)c(OC)c2)[C@@H]1OC`, the call in test [9], in [3], in test [4], in test [10] and in [8] was inactive. In addition, the AC50 is 28.1 µM (active) in test [1], 14.9 µM (active) in test [2] and 30.5 µM (active) in test [6].

Regarding `O=NO`, the compound was classed as inactive in test [9], in test [1], in test [3], in test [4], in test [5] and in test [6]. Moreover, the outcome in test [7] and in test [8] was inactive.
